Compound activity deposited in PubChem by several laboratories.
MITF TRPM1 inh = MITF TRPM1 promoter inhibition in SK-MEL-5 cells; actives 0.83% (n = 330,000); SK-MEL-5 TRPM1 promoter luciferase, 24 h; AID 488899; inhibition, % at 12.5 µM;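 active means mean inhibition across replicates of 60% or more, whatever share of single replicates reaches that level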
Peg3 promoter = inhibitors of Peg3 promoter | HeLa PEG-Prom luciferase reporter, luminescence, overnight | inhibition, % at 20 µM | actives 1.7% (n = 360,000) | AID 588405;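 active means inhibition of at least 50% at 20 µM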
KKLEB cytotox = CF airway cell cytotoxicity counter-screen | KKLEB CF airway cells viability, ATPlite luminescence, overnight; active compounds read low; cells stimulated with P. aeruginosa culture filtrate | activity change (cytotoxicity), % at 5 µM | actives 0.36% (n = 360,000) | AID 602141;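 active means corrected activity change at or below -50% at 5 µM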
Shn3 inh set2 = Schnurri-3 reporter inhibition in Clone20 osteoblasts | Clone20 osteoblast Shn3 3'UTR firefly luciferase, 24 h | inhibition, % at 12.5 µM | actives 0.52% (n = 360,000) | AID 588674;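 active means mean inhibition of at least 75% with every replicate also reaching 75%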;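 further: 0% = median of neutral control wells and 100% = pilot-screen positive control compound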
HIF-2a inh = inhibitors of HIF-2a. 786-0 RCC cells HIF-2a reporter, luciferase luminescence, overnight. inhibition, % at 18.8 µM. actives 0.72% (n = 360,000);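 active means inhibition of the luminescence signal of 40% or more relative to plate controls, in a single-dose primary screen at 18.75 µM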
CF NFkB block = cystic fibrosis NF-kB activation inhibition; KKLEB NF-kB-GFP reporter, PAF-induced, GFP fluorescence overnight; inhibition, % at 5 µM; actives 0.86% (n = 360,000);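 active means at least 50% inhibition at 5 µM, scaled per plate between neutral and stimulator controls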;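 further: PAF is a Pseudomonas aeruginosa culture filtrate used as stimulus; plate controls were PAF-stimulated DMSO wells for no effect and unstimulated DMSO wells for full effect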
* hit, by the source's call; ! = repeats disagree. Compounds with a hit are over-represented: about 2.8% of the library has one in this group of screens.

`CCN(CC)CCNC(=O)c1ccc(NC(=O)c2cc(-c3ccco3)nc3ccccc23)cc1` gave MITF TRPM1 inh 69.6*, Peg3 promoter 60.9*, KKLEB cytotox -3.4, Shn3 inh set2 20.6, HIF-2a inh 23.7 and CF NFkB block -29.9.
`COc1ccc(S(=O)(=O)N2CCc3ccccc32)cc1C(=O)NCCc1ccccn1` gave MITF TRPM1 inh -5.0, Peg3 promoter 13.7, KKLEB cytotox -20.5, Shn3 inh set2 3.5, HIF-2a inh 15.0 and CF NFkB block 20.5.
CCOc1ccc(C(=O)CC(NCc2cccs2)C(=O)O)cc1 (stereo not drawn) was read as MITF TRPM1 inh 8.6, Peg3 promoter -6.8, KKLEB cytotox 1.4, Shn3 inh set2 -5.4, HIF-2a inh -10.7 and CF NFkB block 18.1.
Cc1nn(CC(=O)Nc2nnc(CC(=O)N3CCCC3)s2)c(=O)c2ccccc12 was read as MITF TRPM1 inh 4.1, Peg3 promoter -11.0, KKLEB cytotox -4.0, Shn3 inh set2 -5.7, HIF-2a inh 5.7 and CF NFkB block -7.7.
Screening CCCCn1c(N)c(N(CCC(C)C)C(=O)C2CCCO2)c(=O)[nH]c1=O (stereo not drawn) returned MITF TRPM1 inh 5.2, Peg3 promoter -3.3, KKLEB cytotox 16.7, Shn3 inh set2 -31.8, HIF-2a inh 6.7 and CF NFkB block -20.6.
For O=C(c1ccc([N+](=O)[O-])s1)N1CCCc2ccccc21 the results were MITF TRPM1 inh 70.5*, Peg3 promoter -6.9, KKLEB cytotox -6.2, Shn3 inh set2 3.6, HIF-2a inh -14.6 and CF NFkB block 4.7.
CC(C)(C)NCC(O)CON=C1c2ccccc2-c2ccccc21 (stereo not drawn) was read as MITF TRPM1 inh -19.2, Peg3 promoter 84.4*, KKLEB cytotox -0.7, Shn3 inh set2 13.1, HIF-2a inh 24.9 and CF NFkB block -22.9.
Screening CCOC(=O)N1CCC(NC(=O)c2ccc3c(c2)N=C(CC)c2cc(C)ccc2S3)CC1 returned MITF TRPM1 inh 25.2, Peg3 promoter 34.1, KKLEB cytotox 6.7, Shn3 inh set2 39.9, HIF-2a inh 18.7 and CF NFkB block 17.0.
Screening O=[N+]([O-])c1ccc2[nH]cc(S(=O)(=O)N3CCN(c4cccc(Cl)c4)CC3)c2c1 returned MITF TRPM1 inh -0.4, Peg3 promoter 60.0*, KKLEB cytotox 0.8, Shn3 inh set2 41.8, HIF-2a inh 6.6 and CF NFkB block 12.9.
O=C(CNc1ccc(F)cc1)N/N=C/c1c(O)ccc2ccccc12 was read as MITF TRPM1 inh 34.1, Peg3 promoter 51.2*, KKLEB cytotox 1.6, Shn3 inh set2 91.5*, HIF-2a inh -8.7 and CF NFkB block 14.6.
Screening OC(c1ccc(F)c(F)c1)c1ncc(-c2cccc(F)c2)[nH]1 (stereo not drawn) returned Peg3 promoter -1.7, KKLEB cytotox -4.9, Shn3 inh set2 -5.7, HIF-2a inh -6.2 and CF NFkB block -9.1.
CCCc1cc2nnc(SCC(=O)N(C)C3CCCCC3)n2c(N)n1 was read as MITF TRPM1 inh -4.6, Peg3 promoter -0.2, KKLEB cytotox 0.5, Shn3 inh set2 11.3, HIF-2a inh 1.5 and CF NFkB block 7.1.
`C#CCNC(=O)C1=C[C@@H](c2cn(C(C)=O)c3ccccc23)C[C@@H](OCc2ccc(CO)cc2)O1` gave MITF TRPM1 inh -5.0, Peg3 promoter -13.2, KKLEB cytotox 14.5, Shn3 inh set2 13.0, HIF-2a inh 6.6 and CF NFkB block -18.9.
`Cc1ccc(C)c(NC(=O)Cn2cnc3c(oc4ccccc43)c2=O)c1` gave MITF TRPM1 inh 11.3, Peg3 promoter 11.4, KKLEB cytotox 4.8, Shn3 inh set2 10.0, HIF-2a inh 9.9 and CF NFkB block 2.0.
`CCNC(=O)c1cc2c(=O)n3cccc(C)c3nc2n(CCc2ccccc2)c1=N` gave MITF TRPM1 inh -8.7, Peg3 promoter 8.0, KKLEB cytotox -8.7, HIF-2a inh 14.5 and CF NFkB block -61.3.
C/C(=N\NC(=O)C(c1ccccc1)c1ccccc1)c1ccccn1 was read as Peg3 promoter 97.4*, KKLEB cytotox -9.1, Shn3 inh set2 88.5*, HIF-2a inh 34.4 and CF NFkB block 14.7.
For CCNc1nnc(SCC(=O)N2c3ccccc3NC(=O)CC2C)s1 (stereo not drawn) the results were MITF TRPM1 inh -0.3, Peg3 promoter 6.9, KKLEB cytotox 21.2, Shn3 inh set2 -14.5, HIF-2a inh 3.8 and CF NFkB block -4.0.
Screening COc1ccc(C(=O)Nc2nc3ccc(OC)cc3s2)cc1 returned MITF TRPM1 inh -54.4, Peg3 promoter -297.8, KKLEB cytotox 10.4, Shn3 inh set2 -112.5, HIF-2a inh -256.5 and CF NFkB block -9.2.
For C=CS(=O)(=O)c1c2cc(OC)ccc2nc2ccc(OC)cc12 the results were MITF TRPM1 inh 40.4, Peg3 promoter 98.0*, KKLEB cytotox -7.0, Shn3 inh set2 2.8, HIF-2a inh -381.4 and CF NFkB block -21.9.
For COCC(C)n1c(C)cc(C(=O)COC(=O)c2n[nH]c3ccccc23)c1C (stereo not drawn) the results were MITF TRPM1 inh -7.9, Peg3 promoter -48.8, KKLEB cytotox -4.6, Shn3 inh set2 7.8, HIF-2a inh -51.5 and CF NFkB block 10.0.
Screening COc1ccccc1NCC(=O)N/N=C/c1c(O)ccc2ccccc12 returned MITF TRPM1 inh 26.2, Peg3 promoter 56.0*, KKLEB cytotox -17.3, Shn3 inh set2 54.4, HIF-2a inh 8.8 and CF NFkB block 8.9.
O=C(NC1CCCCC1)C(c1ccc(F)cc1)N(CCc1ccccc1)C(=O)CN1C(=O)c2ccccc2S1(=O)=O (stereo not drawn) was read as MITF TRPM1 inh 64.2*, Peg3 promoter 79.2*, KKLEB cytotox -20.4, Shn3 inh set2 22.7, HIF-2a inh 0.1 and CF NFkB block 18.7.
Screening CC(C)(C)S(=O)N1Cc2cc(C(=O)O)nc(-c3cccc(-c4cc5ccccc5o4)c3)c2[C@H]1CCO (stereo partly drawn) returned Peg3 promoter -20.7, KKLEB cytotox -8.2, Shn3 inh set2 -1.0, HIF-2a inh -11.1 and CF NFkB block -10.6.
CC/C(=N/Nc1cccc(C)c1)c1cnnc(SC)n1 was read as MITF TRPM1 inh -2.3, Peg3 promoter 36.8, KKLEB cytotox -51.5*, Shn3 inh set2 9.2, HIF-2a inh 8.6 and CF NFkB block 55.3*.
Screening Cc1cccn2c(=O)c3cc(C(=O)NC4CCCC4)c(=N)n(Cc4ccc(F)cc4)c3nc12 returned MITF TRPM1 inh -1.8, Peg3 promoter 57.9*, KKLEB cytotox 8.9, Shn3 inh set2 7.3, HIF-2a inh -2.6 and CF NFkB block 20.3.
For Cc1nnc(SCC(=O)NCc2ccccc2Cl)[nH]c1=O the results were MITF TRPM1 inh 13.4, Peg3 promoter 8.4, KKLEB cytotox 10.3, Shn3 inh set2 12.0, HIF-2a inh 10.2 and CF NFkB block 4.5.
